Assay outcomes as filed in PubChem.
15-hLO inh: 15-hLO (ALOX15) enzyme inhibition; purified 15hLO-1, xylenol orange hydroperoxide absorbance; Potency, µM (series often up to 57.1 µM), without a hit: top-dose activity change, negative = inhibition, usual class: inhibitors; 74,000 compounds, 1.4% hits; further: nearly all actives have a fitted effect of over 55% in size
Target sequence (P16050 whole entry, looked up): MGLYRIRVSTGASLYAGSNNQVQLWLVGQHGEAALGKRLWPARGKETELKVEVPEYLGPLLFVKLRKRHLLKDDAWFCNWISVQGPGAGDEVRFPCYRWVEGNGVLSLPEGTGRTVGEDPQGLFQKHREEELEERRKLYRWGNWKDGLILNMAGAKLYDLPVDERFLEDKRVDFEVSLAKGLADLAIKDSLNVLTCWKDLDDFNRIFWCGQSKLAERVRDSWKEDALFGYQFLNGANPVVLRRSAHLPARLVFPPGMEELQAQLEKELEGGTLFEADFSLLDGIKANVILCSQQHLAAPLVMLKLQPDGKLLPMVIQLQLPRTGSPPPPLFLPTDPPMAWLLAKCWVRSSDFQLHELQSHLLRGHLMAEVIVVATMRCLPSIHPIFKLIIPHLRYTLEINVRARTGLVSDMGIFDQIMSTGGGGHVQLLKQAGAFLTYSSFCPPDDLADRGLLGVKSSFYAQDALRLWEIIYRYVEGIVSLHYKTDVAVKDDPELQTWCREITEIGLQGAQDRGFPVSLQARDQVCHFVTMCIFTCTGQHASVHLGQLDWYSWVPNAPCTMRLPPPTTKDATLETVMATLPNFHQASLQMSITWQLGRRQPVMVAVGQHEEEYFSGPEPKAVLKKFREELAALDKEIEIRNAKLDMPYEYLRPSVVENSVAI
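Hydroperoxide formed from arachidonic acid (50 uM) by purified human 15hLO-1 (40 nM) oxidizes ferrous iron, and the ferric-xylenol orange complex is read at 573 versus 405 nm. Compounds were preincubated 15 min; reaction ran 6 min at room temperature.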
Hsp90 Hop PPI: changes Hsp90-Hop TPR2A binding signal, up or down | AlphaScreen TPR2A-His6 binding biotin-Hsp90 C-terminal peptide | Potency, µM (doses to about 57 µM), inactives show top-dose activity change, negative = inhibition | 71,000 compounds, 0.44% hits | AID 595; active means well fitted curve in either direction with a large enough effect; inconclusive means small, poorly fitted or top-dose-only effect, or another doubt
Luciferase inh: blocks Photinus pyralis firefly luciferase activity. AID 411. P08659. purified firefly luciferase, luminescence, 8 min. 72,000 compounds, 2.2% hits. Potency, µM (doses to about 57.1 µM), for inactives: at the highest dose activity change, negative = inhibition, hits mostly inhibitors; further: nearly all actives have a fitted effect of over 40% in size
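Titration-based qHTS; buffer 50 mM imidazole pH 7.2, 50 mM KCl, 7 mM MgCl2, 10 uM ATP, 0.01% Tween 20, 0.05% BSA; luciferase/luciferin detector mix added after compound; 8 min, ambient; luminescence.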
ERK AVP inh: blocks ERK signaling stimulated by vasopressin; HEK293-V1b, vasopressin-stimulated pERK AlphaScreen; Potency, µM (top dose mostly 57.5 µM), for the others: top-dose activity, negative = inhibition, usual class: inhibitors; 72,000 compounds, 0.99% hits; AID 995; further: nearly all actives have a fitted effect of over 55% in size
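HEK293 cells stably expressing V1b receptor, preincubated 30 min at 37 °C with compound, then stimulated 5 min with 25 nM vasopressin. Phospho-ERK by AlphaScreen SureFire after 5 h RT; normalized to DMSO and vasopressin; AC50 by Hill fit.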
Tau fil binding: tau filament binding; P10636; recombinant tau filaments, thioflavin S fluorescence, 15 h; filaments grown with octadecylsulfate alongside compound; Potency, µM (titrated, usually from 57.1 µM), without a hit: at the highest dose activity change, negative = inhibition; 71,000 compounds, 2% hits;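 further: actives lower thioflavin S fluorescence by blocking filaments or displacing dye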
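Quantitative HTS: thioflavine S signal from ODS-induced tau filaments, excited at 450 nm, emission 510 nm. Conditions: 1 uM tau, 30 uM ODS, 15 h at 37 C, pH 7.4.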
PK Bst: modulators of Bacillus stearothermophilus pyruvate kinase; purified pyruvate kinase, luminescence ATP production; ribose 5-phosphate activator present at AC10; 51,000 compounds, 1.2% hits; Potency, µM; AID 361; in the data active means potency below about 11 µM; inconclusive means mostly about 12 µM to 25 µM;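 the screen sought inhibitors and activators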;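 further: scaled between full activation by ribose 5 phosphate and full inhibition by luteolin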
* = called active by the depositor; i = inactive; ? = inconclusive; · = no result shown; ! = repeats disagree; [ ] = another dose, or the depositor's remark. An excerpt weighted towards active compounds, which were near 6.1% of everything screened. Unless noted, the call rests on the fitted dose curve; in most records, active means well fitted curve in the direction sought with a large enough effect; inconclusive means small, poorly fitted or top-dose-only effect, or another doubt; inactive means no such curve, though single readings can be large; an effect the other way counts as inactive or inconclusive. Unless noted, on the % scale 0 is the no-effect control and ±100 the full control effect; potency means the concentration at half of the fitted maximal effect.

SMILES	15-hLO inh	Hsp90 Hop PPI	Luciferase inh	ERK AVP inh	Tau fil binding	PK Bst
COc1ccc(C2C3=C(CC(C)(C)CC3=O)Oc3ncn(CC(C)C)c(=N)c32)cc1 (stereo not given)	0.5%	-8.7%	1.3%	-9.0%	3.98µM*	>57
CCCn1c(C)cc(C(=O)CN2C(=O)c3ccccc3C2=O)c1C	1.7%	0.2%	15.8µM*	19.1%	1.1%	·
CCCn1c(C)cc(C(=O)COC(=O)c2ccc(Cl)c(S(=O)(=O)N3CCCC3)c2)c1C	0.4%	-3.0%	12.6µM*	-7.7%	43.4%	?
CC(=O)O[C@H]1CC[C@@]2(C)[C@@H](CC[C@H]3[C@H]2CC(=O)[C@@]2(C)[C@@H]3C[C@H]3CC(C)=CC(=O)[C@H]32)C1	10.1%[11.4 µM]	0.6%[11 µM]	2.9%[11.4 µM]	23.4%[11.5 µM]	100.2%[11.4 µM]	·
COc1nc(C)ccc1-c1noc(-c2ccco2)n1	-1.4%	0.5%	7.94µM*	-25.8%	-2.4%	i
O=c1cc(-c2ccc(O)c(O)c2)oc2ccccc12	1.58µM*	·	·	7.94µM*	·	·
CCOC(=O)N1CCN(c2nc3ccccc3nc2C(C#N)C(=O)NCCc2ccccc2)CC1 (stereo not given)	-11.0%	0.7%	1.5%	-19.1%	3.98µM*	>57
CSc1nc2sc3c(c2c2nnnn12)CCCC3	·	·	0.0%[25.5 µM]	·	·	>25.6
CC(=O)[C@@]1(O)CC[C@@H]2[C@@H]3CCC4=CC(=O)CC[C@@]4(C)[C@H]3CC[C@]21C	-4.5%	-0.1%	-0.8%	1.2%	-0.8%	·
CN1CCN(c2nc(N3CCN(CCO)CC3)nc3ccccc23)CC1	0.8%	1.1%	0.0%	15.6%	-9.7%	>57
Cc1ccc(-c2nn(C)c(=O)c3ccccc23)cc1S(=O)(=O)NCCN1CCOCC1	-25.9%	-8.0%	-0.3%	25.1µM*	-7.8%	>57
O=C(Nc1ccccc1)N1CCC2(CC1)CCN(C(=O)c1csnn1)CC2	-28.1%	-5.5%	-0.3%[11.4 µM]	-19.9%	13.1%	·
Cc1cc(C(=O)CSc2nc3ccc(Cl)cc3[nH]2)c(C)n1C	25.1µM*	-10.7%	-5.7%	-22.9%	-14.9%	·
CS(=O)(=O)N1CCC2(CCN(C(c3ccccc3)c3ccccc3)CC2)CC1	2.0%	-9.0%	2.4%[11.4 µM]	8.4%	-12.5%	·
COc1cc(C2c3c(oc4ccc(Cl)cc4c3=O)C(=O)N2Cc2ccco2)cc(OC)c1OC (stereo not given)	9.7%	-1.1%	4.3%	-1.1%	-7.8%	>57
Cc1cc(N)c2ccccc2[n+]1CCCCCCCCCCCCCC[n+]1c(C)cc(N)c2ccccc21	?	?	-1.2%	-12.4%	i	·
COc1ccc(CNc2cc(-c3ccccc3C)ncn2)c(OC)c1	6.6%	7.4%	-4.0%[2.29 µM]	12.6µM*	6.3%	·
O=C(O)c1ccccc1NS(=O)(=O)c1cccc2cccnc12	-0.9%	-1.2%	-0.3%	-1.1%	-5.3%	9.09*
O=C1CC2(CCCC2)CC(=O)N1CCNC[C@H]1COc2ccccc2O1	-3.6%[25.6 µM]	-2.0%	-0.6%	3.8%	31.6µM*	·
Cn1c(-c2ccc(F)cc2)cnc1SCC(=O)N1CCCCC1	9.0%	-1.5%	15.8µM*	-6.0%	-7.2%	·
Cc1ccc(-n2nnnc2SCC(=O)NCCC2=CCCCC2)c(C)c1	31.6µM*	10.7%	-0.7%	12.5%	-6.2%	>57
CC(C)=CC(=O)Nc1ccc(Br)cc1	-3.9%	1.3%	20µM*	-14.2%	-4.0%	·
O=C1Nc2ccccc2C1=Nc1cccc2ncccc12	-2.5%[11.4 µM]	0.1%[11 µM]	-0.4%[11.4 µM]	-12.6%[11.5 µM]	3.0%[11.4 µM]	·
O=C(O)c1ccccc1NS(=O)(=O)c1ccccc1C(F)(F)F	-1.5%	3.7%	0.5%	-9.2%	-3.8%	>57
Cc1cccc([N+](=O)[O-])c1C	10.9%	-3.8%	·	9.6%	0.7%	·
SMILES	15-hLO inh	Hsp90 Hop PPI	Luciferase inh	ERK AVP inh	Tau fil binding	PK Bst
CC(=O)c1cc(-c2nc3ccccc3n2C)n(C)c1	-0.6%	-2.0%	3.5%	-28.1%	11.6%	>57
COc1ccc(-c2nsc3c(N4CCN(S(=O)(=O)c5ccccc5)CC4)ncnc23)cc1	5.5%	3.4%	3.0%	13.3%	-0.7%	>57
CCN(CC)c1ccc2c(c1)C(=O)N(C)C2=O	1.2%	12.0%	-9.4%	38.5%	30.2%	·
Cn1c(NCc2cccs2)nc2ccccc21	-2.3%	-3.1%	-8.3%	-22.9%	1.6%	>57
C=CCN1C(=O)CS/C1=C(\C#N)S(=O)(=O)c1ccc(C)cc1	-18.4%	?	0.2%	?	15.8µM*	>57
COc1ccc(S(=O)(=O)N2c3ccc(Cl)cc3[C@](O)(c3ccccc3Cl)[C@@H]2C(=O)N2CCC[C@H]2C(N)=O)cc1OC	15.8µM*	·	·	3.98µM*	·	·
O=c1c2ccccc2nc2n1CCC2	3.16µM*	?	2.1%	29.2%	1.8%	>57
COC(=O)c1sc2nc(-c3ccco3)ccc2c1N	2.0%	-3.6%	-27.4%	-13.2%	4.9%	·
CO[C@H]1[C@@H](OC(N)=O)[C@H](O)[C@@H](Oc2ccc3c(O)c(NC(=O)c4ccc(O)c(CC=C(C)C)c4)c(=O)oc3c2C)OC1(C)C	-1.5%[25.6 µM]	-0.7%[26 µM]	6.7%[25.5 µM]	-10.5%[25.7 µM]	1.2%[25.6 µM]	·
CC(=O)CCc1oc2ccc(NC(C)=O)cc2c1-c1ccc(C)o1	15.8µM*	-9.3%	?	31.6µM*	7.8%	>57
CN(C)c1ncc2nc(-c3cccs3)c(=O)n(Cc3cccs3)c2n1	2.0%	-5.3%	0.9%[11.4 µM]	-3.8%	i	·
CCOC(=O)c1cnc2c(C#N)c(C)nn2c1-c1ccccc1	?	-4.3%[2.3 µM]	4.2%	-3.1%	15.8µM*	·
CCn1nnc(NC(=O)c2ccc(C(C)(C)C)cc2)n1	-1.1%	-0.7%	12.6µM*	31.3%	-7.0%	?
Cc1cc(C(=O)CN2C(=O)C3CC=CCC3C2=O)c(C)n1-c1ccccc1 (stereo not given)	-2.0%	-11.1%	3.98µM*	-25.6%	3.9%	6.03*
COc1ccc([C@@H]2OC[C@]3(COC(C)=O)[C@H](C)C=C(C)[C@@H]2[C@H]3C)cc1	·	?	2.8%[11.4 µM]	·	?	·
CCN1CCCC1Cn1c(-c2ccccc2)nc2c(N3CCOCC3)nc(C)nc21 (stereo not given)	-1.8%	2.2%	·	-11.0%	20.6%	·
COc1cc(OC)cc(C(=O)Nc2cccc(N3CCCC3)c2)c1	?	-28.6%	-0.9%	-9.2%	10µM*	>57
COc1cccc(-c2ccc3ncnc(NCc4ccc(OC)cc4OC)c3c2)c1	-7.6%	-11.3%	-1.0%[2.29 µM]	-13.7%	454.6%	·
CSCC[C@@H]1NC(=O)C/C=C\[C@@H](C)COC(=O)[C@@H](C)COC1=O	3.5%[11.4 µM]	·	2.3%[11.4 µM]	2.3%[11.5 µM]	·	·
Cc1nnc2c(-c3ccccc3)nc3ccccc3n12	5.0%	-3.5%	0.7%	-19.9%	17.1%	·
O=C1c2ccccc2-c2nc3ncnn3c(-c3ccccc3Cl)c21	5.9%	-6.7%	-1.2%	-21.0%	12.6µM*	·
COc1ccccc1C(=O)Nc1cc(Cl)ccc1O	·	·	-0.5%[25.5 µM]	·	·	>25.6
c1ccc2c(c1)CCN(c1nc3cc4c(cc3s1)OCCO4)C2	3.98µM*	-10.1%	0.316µM*	9.5%	-6.7%	0.439*
CCOC(=O)Cc1csc(NC(=O)c2ccc(C)o2)n1	-9.5%	-4.3%	-3.7%	-21.6%	1.0%	>57
Cc1ccccc1OC[C@H](O)CO	6.4%[25.6 µM]	0.6%[26 µM]	-0.3%[25.5 µM]	-12.9%[25.7 µM]	13.1%[25.6 µM]	·
Cc1ccc(C)o1	-3.0%	-7.8%	·	11.6%	0.9%	·
